Screening data from PubChem BioAssay.
Nrf2 inh: blocks Nrf2 signaling; A549 ARE-Fluc reporter, luciferase luminescence, 18-24 h; Potency, µM (series often up to 46 µM), most hits filed as inhibitors; 360,000 tested, 2.1% active; AID 504444; also: nearly all actives have a fitted effect of over 60% in size
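Two sequential reads on A549 ARE_Fluc cells exposed to compound for 18-24 h: a CellTiter-Fluor fluorescence read for viability, then a luciferase luminescence read for Nrf2/ARE activity.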
ELG1 DNA repair: ELG1-dependent DNA repair inhibition; AID 504467; Potency, µM (doses to about 46.1 µM), usual class: inhibitors; 330,000 tested, 2.3% active; HEK293T ELG1-luciferase reporter, luminescence, 16 h; DNA damage induced by 5-fluorouridine; also: nearly all actives have a fitted effect of over 55% in size
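HEK293T cells expressing luciferase-tagged ELG1 (2,000/well) received 5-Fluorouridine plus compound or DMSO for 16 hr at 37 °C. Luciferase was read by ONE-Glo luminescence after 30 min at room temperature.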
Nrf2 ARE act: Nrf2 pathway activation | 410,000 tested, 0.31% active | Potency, µM (series often up to 46.1 µM), actives largely listed as activators | AREc32 ARE-luciferase reporter (MCF7-derived line), luminescence, 24 h; also: nearly all actives have a fitted effect of over 65% in size
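AREc32_Fluc, 1000 cells/well, OPTI-MEM + 5% FBS, o/n 37 deg C 5% CO2; 23 nL cpd by pin tool, 24 hr; Steady-Glo 30 min RT, luminescence.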
A549 tox: counter-screen for Nrf2 inhibitors: cytotoxicity in A549 cells; A549 ARE-Fluc cells, CellTiter-Fluor viability, 18-24 h; Potency, µM (doses to about 46 µM), actives largely listed as inhibitors; 390,000 tested, 0.16% active; AID 504648
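A549 ARE_Fluc cells in 5% FBS OPTI-MEM were exposed to compounds in concentration-response for 18-24 h at 37 deg C. Viability was read by CellTiter-Fluor fluorescence (Ex 405/Em 525) after 30 min, before the luciferase read.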
ELG1 FLuc counter: luciferase inhibition in cell-free luciferin readout for ELG1 hits; shares compounds with ELG1 DNA repair; cell-free firefly luciferase luminescence counter-screen, ViewLux; Potency, µM (top dose mostly 46.1 µM), hits mostly inhibitors; 350 tested, 3% active
ELG1-Luc inh: confirmation of human ELG1-dependent DNA repair inhibitors; 670 tested, 68% active; HEK293T ELG1-luciferase levels, luminescence; cells co-treated with 5-fluorouridine; shares compounds with ELG1 DNA repair; Potency, µM (highest dose often 46.1 µM), hits mostly inhibitors; also: nearly all actives have a fitted effect of over 55% in size
ELG1 MMS Luc: MMS-stimulated human ELG1 repair inhibition, confirmed; shares compounds with ELG1 DNA repair; 670 tested, 53% active; HEK293T luciferase-tagged ELG1 level, MMS stimulated; Potency, µM (doses to about 46.1 µM), actives largely listed as inhibitors; also: nearly all actives have a fitted effect of over 60% in size
ELG1 5-FU: confirmation of ELG1 repair inhibitors: viability with 5FU; 670 tested, under 10 active; cell viability with 5-FU, ELG1-dependent repair; shares compounds with ELG1 DNA repair; Potency, µM (highest dose often 46.1 µM), most hits filed as cytotoxic;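 also: ELG1-luc HEK293T cells cotreated with 5-fluorouridine at 10 µM final; viability measured 16 h after compound addition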
ELG1 MMS viab: confirmation of ELG1 repair inhibitors: viability with MMS. shares compounds with ELG1 DNA repair. Cell viability with MMS, ELG1-dependent DNA repair. Potency, µM (top dose mostly 46.1 µM), most hits filed as cytotoxic. 670 tested, 33% active. AID 624251;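 also: ELG1-luc HEK293T cells co-treated with 10 µM MMS; viability read 16 h after compound addition; nearly all actives have a fitted effect of over 60% in size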
Cell viab unstim: counter-screen for ELG1 repair inhibitors: unstimulated cell viability | cell viability counter-screen, unstimulated, luminescence | Potency, µM (top dose mostly 45.9 µM), usual class: cytotoxic | shares compounds with ELG1 DNA repair | 900 tested, 8% active | AID 624252;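 also: compound exposure lasted 16 hours before reading; nearly all actives have a fitted effect of over 55% in size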
FLuc biochem: counter-screen for ELG1 repair inhibitors: firefly luciferase inhibition; shares compounds with ELG1 DNA repair; purified firefly luciferase, luminescence counter-screen; Potency, µM (doses to about 57.5 µM), hits mostly inhibitors; 350 tested, 10% active
A number is an active result; . = inactive; ? = inconclusive; / = no result given; [ ] = dose if it differs, or a comment. This is a sample that favours compounds with a hit; in the whole collection about 3.7% have one here. Calls follow the shape of the dose curve; as a rule, active = well fitted curve in the direction sought with a large enough effect; inconclusive = small, poorly fitted or top-dose-only effect, or another doubt; inactive = no such curve, though single readings can be large; an effect the other way counts as inactive or inconclusive.

SMILES	Nrf2 inh	ELG1 DNA repair	Nrf2 ARE act	A549 tox	ELG1-Luc inh	ELG1 MMS Luc	ELG1 5-FU	ELG1 MMS viab	Cell viab unstim	others
COc1ccccc1OCCNC(=O)C1CC(=O)N(c2cccc(SC)c2)C1 (configuration not stated)	.	.	.	.	/	/	/	/	/
Cc1c(C(C)C)c(=O)n(-c2ccc(S(=O)(=O)NC3CCCCC3)cc2)n1C	15µM	2.1µM	.	.	?	2.2µM	.	2.5µM	?
CCc1ccc(-c2nc(CN3CCC(C(=O)N4CCN(c5ccccn5)CC4)CC3)c(C)o2)cc1	.	4.1µM	.	.	7.1µM	7.9µM	.	7.9µM	?
CCOc1ccc(CC(=O)Nc2ccc(NC(=O)c3ccco3)cc2)cc1OCC	?	2.3µM	.	.	?	0.063µM	.	0.07µM	.
O=C(NNc1ccccc1)c1ccccc1	.	/	.	.	/	/	/	/	/
CCN(C(=O)CN1C(=O)S/C(=C\c2ccc(Cl)cc2)C1=O)C1CCS(=O)(=O)C1 (configuration not stated)	.	.	.	.	/	/	/	/	/
c1ccc2nc(-c3nccs3)ccc2c1	?	?	.	.	/	/	/	/	/
CCc1nc(SCC(=O)Nc2nnc(CC)s2)c2c(C)c(C)sc2n1	.	.	.	.	/	/	/	/	/
Cc1ccc(S(=O)(=O)N2CCN(c3nc(-c4ccnnc4)nc4ccccc34)CC2)cc1	.	/	/	.	/	/	/	/	/
CN(CC(=O)Nc1ccccc1Br)C(=O)c1ccc(-c2ccc(Cl)cc2)o1	?	0.37µM	.	?	?	22µM	.	25µM	?	ELG1 FLuc counter=.;FLuc biochem=21µM
COc1ccc(-c2oc3ncnc(NCCN4CCOCC4)c3c2-c2ccc(OC)cc2)cc1	.	?	.	.	/	/	/	/	/
COc1ccc(CN(Cc2ccccc2)S(=O)(=O)c2ccccc2)cc1COc1ccc(NC(C)=O)cc1	.	/	/	.	/	/	/	/	/
Clc1ccccc1C1=Nn2c(nnc2-c2ccncc2)SC1	?	4.6µM	.	?	3.2µM	6.3µM	.	.	.	ELG1 FLuc counter=?;FLuc biochem=.
CC1(C)Cc2nc3nc(SCC(=O)NCCc4ccccc4)n(-c4ccccc4)c(=O)c3cc2CO1	.	4.6µM	.	.	?	.	?	.	?
CC(=O)Nc1ccc(SCC(=O)c2cc(C)n(Cc3cccs3)c2C)cc1	?	?	.	.	/	/	/	/	?	ELG1 FLuc counter=?;FLuc biochem=13µM
Cc1cc(C)c(S(=O)(=O)NCc2nc3nc(C)cc(C)n3n2)c(C)c1	.	?	.	.	/	/	/	/	/
Cc1[nH]n(-c2ccccc2)c(=O)c1C(=O)c1ccccc1	?	?	.	?	/	/	/	/	/
CN(C(=O)CN1C(=O)c2ccccc2S1(=O)=O)C1CCCCC1	.	?	.	.	/	/	/	/	.
COc1cc2cc(C)c(SCC(=O)N3CCOCC3)nc2cc1OC	.	.	.	.	/	/	/	/	.	ELG1 FLuc counter=.;FLuc biochem=.
O=C(/C=C/Nc1ccc(F)c(F)c1)c1ccc(Br)cc1	?	?	.	.	/	/	/	/	/
CCCCNc1ccc2c(c1)C1CC2CCN1C(=O)OCc1ccccc1 (configuration not stated)	?	/	.	.	/	/	/	/	/
CCOc1ccc(-c2nc(S(=O)(=O)c3ccccc3)c(NC)o2)cc1	.	.	.	.	/	/	/	/	/
COc1cc2ncnc(Nc3cccc(Cl)c3)c2cc1OC	/	/	/	/	6.3µM	7.1µM	25µM	18µM	18µM
COc1ccc2cc(C[C@@H]3CC[C@@H](CO)O3)ccc2c1	?	?	.	.	/	/	/	/	.
O=C(CSCC(=O)N1CCN(c2ccccc2)CC1)Nc1nc(-c2ccc(Cl)s2)cs1	?	?	.	.	/	/	/	/	?	ELG1 FLuc counter=.;FLuc biochem=.
SMILES	Nrf2 inh	ELG1 DNA repair	Nrf2 ARE act	A549 tox	ELG1-Luc inh	ELG1 MMS Luc	ELG1 5-FU	ELG1 MMS viab	Cell viab unstim	others
CC(C)C(=O)SCCCCCCC(=O)Nc1nc(-c2ccccc2)cs1	/	/	/	/	/	/	/	/	.
CCOc1cccc(-c2nnc(SCC(=O)Nc3cc(C)ccc3OC)n2N)c1	.	0.58µM	.	.	?	.	.	.	.	ELG1 FLuc counter=.;FLuc biochem=.
COc1ccc(-c2coc3cc(O)cc(O)c3c2=O)cc1	.	?	.	?	/	/	/	/	.
CCCn1c(N2CCN(CC(=O)c3c(C)n(C)c4ccc(OC)cc34)CC2)nc2c1c(=O)[nH]c(=O)n2C	?	1.5µM	.	.	3.5µM	?	?	.	?	ELG1 FLuc counter=.;FLuc biochem=.
Nc1ccccc1NC(=O)c1ccc(CNC(=O)OCc2cccnc2)cc1	/	/	/	/	/	/	/	/	?	ELG1 FLuc counter=.;FLuc biochem=.
Cc1ccccc1C(=O)Nc1ccc(C(=O)OCc2cc(=O)n3nc(C4CC4)sc3n2)cc1	/	/	.	.	/	/	/	/	/
COc1ccc(C2=NN(C(=O)COc3ncnc4ccccc34)C(c3ccco3)C2)cc1 (configuration not stated)	.	4.1µM	.	.	?	.	?	.	.
Cc1cc(C(=O)NNc2ccc(F)cc2F)no1	.	4.1µM	.	.	.	.	.	.	.
O=C(C1CCCC1)N1CCC(CC2CC(c3cccc(Br)c3)=NO2)(C(=O)NCC2CCCCC2)CC1 (configuration not stated)	?	4.1µM	.	?	16µM	?	.	.	?
COc1cc(/C=C(\C#N)C(=O)Nc2cccc(C(=O)O)c2)ccc1OCc1ccc(Cl)cc1	.	?	.	.	/	/	/	/	.	ELG1 FLuc counter=.;FLuc biochem=16µM
CCOc1cc(/C=N\Nc2nc(Nc3ccccc3)nc(N3CCOCC3)n2)ccc1OC(=O)c1ccco1	.	2.3µM	.	?	1.6µM	?	?	?	?
O=C(NCc1cccs1)c1cc(-c2ccccc2)on1	?	?	.	.	/	/	/	/	.	ELG1 FLuc counter=.;FLuc biochem=?
C=CCOc1ccc(/C=N/NC(=O)c2c(C)nc3ccc(Cl)cn23)cc1	.	.	.	.	/	/	/	/	/
